Assay results taken from PubChem BioAssay (EPA / NIEHS).
Calls of active or inactive are those of the source. The calls were made as follows: active = hit-call score of the fitted dose curve at least 0.9, where 1 is the maximum; inactive = score below 0.9.

experiment: ATG_M_19_CIS: Attagene CIS-FACTORIAL HepG2 Assay for M19 Transcription Factor (Internal Marker) (AID 2282939); conditions: HepG2 Attagene CIS-FACTORIAL M19 internal marker reporter; actives raise or lower the signal
Protocol: ATG_CIS is a cell-based, multiplexed-readout assay that uses HepG2, a human liver cell line, with measurements taken at 24 hours after chemical dosing in a 24-well plate.ATG_M_19_CIS is one of 52 assay component(s) measured or calculated from the ATG_CIS assay. It is designed to make measurements of mRNA induction, a form of inducible reporter, as detected with fluorescence intensity signals by Reverse transcription polymerase chain reaction (RT-PCR) and Capillary electrophoresis technology.Data from the assay component ATG_M_19_CIS was analyzed into 1 assay endpoint. This assay endpoint, ATG_M_19_CIS, was analyzed with bidirectional fitting relative to DMSO as the negative control and baseline of activity. Using a type of inducible reporter, measures of mRNA for gain or loss-of-signal activity can be used to understand the background control at the transcription factor-level as they relate to the gene . Furthermore, this assay endpoint can be referred to as a secondary readout, because this assay has produced multiple assay endpoints where this one serves a background control function. To generalize the intended target to other relatable targets, this assay endpoint is annotated to the background measurement intended target family, where the subfamily is internal marker.
Human liver HepG2 cells are transiently transfected with multiple reporter transcription units (MRTUs) in 6-well plates using FuGene 6 reagent (Roche; 3 ml FuGene/1 mg DNA). The MRTU constructs are regulated by a cis-regulating element (promoter). […] A major difference between the CIS and TRANS system is that in CIS activities of endogenous TFs are measured, whereas the TRANS assay evaluates changes in activities of exogenous, chimeric NR-Gal4 proteins. […] At the end of 24 hour incubation, total RNA was isolated using TriZol reagent (Invitrogen). The isolated RNA is then reverse-transcribed using oligo(dT) primer and Mo-MLV reverse transcriptase (Invitrogen) with DNAse I (Ambion) treatment for 30 min. The one-tenth of the produced cDNA was amplified by PCR using Taq DNA polymerase (Invitrogen) and two reporter sequence-specific primers. The PCR products were fluorescently labeled by primer extension with 6-arboxyfluorescein (6-FAM) 5'-labeled reporter sequence-specific primer (2 min at 95 C, 20 s at 68 C and 10 min at 72 C) and these products were digested with 5U of HpaI (New England Biolabs) for 2h at 37 C. The fragments were purified using Qiaquick PCR columns (Qiagen), analyzed on an ABI 3130xL genetic analyzer (Applied Biosystems) with peak positions identified by using a set of X-rhodamine (ROX)-labeled MapMarker1000 molecular weight standards (BioVentures). The raw capillary electrophoresis data was processed using Attagraph software (Attagene).

With `NNS(=O)(=O)c1ccc(Oc2ccc(S(=O)(=O)NN)cc2)cc1` as the molecule, how does the outcome read?
Its outcome is “inactive”.

With `CC=CC(=O)OCC(C)C` as the molecule, how does the outcome read?
Its outcome is “inactive”.

Which AC50 does the source give for `CCCCCCCCCCCCCCCCCCOS(=O)(=O)O` here?
The AC50 was 52.5 µM (active).

For `COC(OC)(C(=O)c1ccccc1)c1ccccc1`, which outcome is on record?
Its outcome is “inactive”.

For `CC(CC(C)C)=NO`, which outcome is on record?
The outcome was “inactive”.

Which outcome does the source give for `CC(C)c1cccc(C(C)C)c1N` here?
Its outcome is “inactive”.

Which outcome does the source give for `O=C(C=Cc1ccccc1)OCCc1ccccc1` here?
Its outcome is “inactive”.

Which outcome does the source give for `Clc1cc(Cl)c(Cl)c(Cl)c1Cl` here?
The outcome was “inactive”.

With `Cc1ccc(C)c(OCCCC(C)(C)C(=O)O)c1` as the molecule, how does the outcome read?
The outcome was “inactive”.

For `C=C[C@@]1(C)CC(=O)[C@]2(O)[C@@]3(C)[C@@H](O)CCC(C)(C)[C@@H]3[C@H](O)[C@H](OC(C)=O)[C@@]2(C)O1`, which outcome is on record?
The outcome was “inactive”.

For `O=C(O)C1CCC(C(=O)O)CC1` (stereo not given), which outcome is on record?
The outcome was “inactive”.

Which outcome does the source give for `C=C(C)C(=O)OCCOC(=O)C(=C)C` here?
The outcome was “inactive”.

With `COC(Cc1ccccc1)OC` as the molecule, how does the outcome read?
The outcome was “inactive”.

For `Cn1ccnc1`, which outcome is on record?
Its outcome is “inactive”.

For `CCc1cccc(CC)c1`, which outcome is on record?
Its outcome is “inactive”.

Which outcome does the source give for `CCCCCCCCCCCCCc1ccccc1` here?
Its outcome is “inactive”.

With `C=CC(=O)NCOCCCC` as the molecule, how does the outcome read?
The outcome was “inactive”.

With `O=C(O)CCC(=O)O` as the molecule, how does the outcome read?
Its outcome is “inactive”.

For `CC(=O)CC(=O)Nc1ccccc1C`, which outcome is on record?
The outcome was “inactive”.

With `C=C[Si](OCCOC)(OCCOC)OCCOC` as the molecule, how does the outcome read?
The outcome was “inactive”.

With `CC12CCC(CC1)C(C)(C)O2` as the molecule, how does the outcome read?
Its outcome is “inactive”.

For `Oc1ccc(/C=C/c2cc(O)cc(O)c2)cc1`, which outcome is on record?
Its outcome is “inactive”.

Which outcome does the source give for `CC(C)(CO)C(O)C(=O)NCCCO` (stereo not given) here?
Its outcome is “inactive”.

For `CCCCC/C=C\C/C=C\CCCCCCCC(=O)O`, which outcome is on record?
Its outcome is “inactive”.

With `CCC(=O)C1CC(C(C)C)CC=C1C` (stereo not given) as the molecule, how does the outcome read?
Its outcome is “inactive”.

With `Nc1ccc(Cl)c(N)c1` as the molecule, how does the outcome read?
Its outcome is “inactive”.

With `Nc1ncnc2nc[nH]c12` as the molecule, how does the outcome read?
Its outcome is “inactive”.

With `O=C(Cl)c1ccc(C(=O)Cl)cc1` as the molecule, how does the outcome read?
Its outcome is “inactive”.

With `CCCC(CC)c1ccccc1` (stereo not given) as the molecule, how does the outcome read?
Its outcome is “inactive”.

With `CC(c1cc(C(C)(C)C)cc(C(C)(C)C)c1O)c1cc(C(C)(C)C)cc(C(C)(C)C)c1O` as the molecule, how does the outcome read?
Its outcome is “inactive”.

Which outcome does the source give for `CC(=O)/C=C/C1C(C)=CCCC1(C)C` (stereo not given) here?
The outcome was “inactive”.

For `CCC(C)(O)CCCC(C)C` (stereo not given), which outcome is on record?
The outcome was “inactive”.

Which outcome does the source give for `CCC1(C)C(=O)N(Cl)C(=O)N1Cl` (stereo not given) here?
Its outcome is “inactive”.

Which outcome does the source give for `CCCCc1ccc(Cl)cc1` here?
Its outcome is “inactive”.

With `COC(=O)c1ccccc1C` as the molecule, how does the outcome read?
Its outcome is “inactive”.

For `N=C1C=CC(=C(c2ccc(N)cc2)c2ccc(N)cc2)C=C1`, which AC50 is on record?
The AC50 was 100 µM (active).

For `N#CC1(N)CCCCC1`, which outcome is on record?
The outcome was “inactive”.

Which outcome does the source give for `CCCCNC(=S)NCCCC` here?
The outcome was “inactive”.

Which outcome does the source give for `CCCCCCCCC(CO)CCCCCC` (stereo not given) here?
Its outcome is “inactive”.

With `Cc1c(Cl)cccc1Cl` as the molecule, how does the outcome read?
The outcome was “inactive”.
